JMJD2A Tudor inh: qHTS Assay for Inhibitors of JMJD2A-Tudor Domain; AID 504339, 2011; actives 4.4% (n = 390,000); AlphaScreen JMJD2A-Tudor / H3K4me3 peptide binding; Lysine-specific demethylase 4A (Homo sapiens), O75164; Potency, µM (titrated, usually from 114 µM), actives largely listed as inhibitors; also: nearly all actives have a fitted effect of over 50% in size
BAZ2B block: qHTS Assay for Inhibitors of BAZ2B | Bromodomain adjacent to zinc finger domain protein 2B (Homo sapiens), Q9UIF8 | AlphaScreen BAZ2B-H3K14Ac peptide displacement | Potency, µM (doses to about 114 µM), usual class: inhibitors | actives 4.4% (n = 360,000) | AID 504333, 2011; also: nearly all actives have a fitted effect of over 60% in size
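BAZ2B (50 nM) with biotin-H3(5-23)K14Ac peptide (50 nM) in PBS pH 7.4, 0.01% Tween-20, preformed 30 min, then compound 30 min at room temperature; top concentration 110uM. AlphaScreen streptavidin donor/nickel chelate acceptor beads (10 ug/mL final), 20 min dark, signal read.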
HP1b binding inh: HTS for Inhibitors of HP1-beta Chromodomain Interactions with Methylated Histone Tails; AID 540317, 2011; actives 0.56% (n = 390,000); AlphaScreen HP1-beta / biotin-H3K9me3 peptide binding; Chromobox protein homolog 1 (Homo sapiens), P83916; Potency, µM (titrated, usually from 114 µM), usual class: inhibitors; also: nearly all actives have a fitted effect of over 70% in size
Target sequence (P83916 whole entry, looked up): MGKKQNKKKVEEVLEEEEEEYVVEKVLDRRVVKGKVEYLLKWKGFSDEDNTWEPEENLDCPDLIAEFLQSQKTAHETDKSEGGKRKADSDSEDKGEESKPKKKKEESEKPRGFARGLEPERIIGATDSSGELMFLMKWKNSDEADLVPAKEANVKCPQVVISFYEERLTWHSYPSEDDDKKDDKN
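AlphaScreen: HP1-beta (50 nM) preformed 30 min with biotin-H3(1-18)K9me3 peptide (50 nM) in PBS pH 7.4, 0.01% Tween-20. Compound added for 30 min at RT, then streptavidin donor/nickel chelate acceptor beads (10 ug/mL) for 30 min.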
G9a inh: qHTS Assay for Inhibitors of Histone Lysine Methyltransferase G9a; Histone-lysine N-methyltransferase EHMT2 (Homo sapiens), Q96KQ7; G9a H3K9 monomethylation, AlphaScreen, 2 h; Potency, µM (top dose mostly 102 µM), actives largely listed as inhibitors; actives 8.8% (n = 350,000); AID 504332, 2011; also: nearly all actives have a fitted effect of over 75% in size
Target sequence (Q96KQ7 913-1193 limits assumed): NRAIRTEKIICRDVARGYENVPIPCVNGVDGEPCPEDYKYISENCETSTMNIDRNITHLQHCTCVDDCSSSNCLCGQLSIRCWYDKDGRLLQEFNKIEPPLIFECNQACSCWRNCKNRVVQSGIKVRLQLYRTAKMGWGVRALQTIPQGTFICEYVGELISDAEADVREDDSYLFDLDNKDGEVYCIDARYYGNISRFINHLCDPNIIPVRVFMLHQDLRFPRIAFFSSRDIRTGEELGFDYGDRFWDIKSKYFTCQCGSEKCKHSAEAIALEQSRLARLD
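Quantitative HTS format: methyltransferase activity on a biotin-tagged H3K9 peptide is measured by AlphaScreen, using a rabbit anti-monomethyl-H3K9 antibody with streptavidin donor and anti-IgG acceptor beads. Final levels are 20 nM enzyme, 500 nM peptide, 20 uM SAM; 2 h RT.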
GLS inh: qHTS for Inhibitors of Glutaminase (GLS). GLS enzymatic activity, qHTS titration. Potency, µM (doses to about 45.5 µM), actives largely listed as inhibitors. actives 0.21% (n = 410,000). Glutaminase kidney isoform, mitochondrial (Homo sapiens), O94925
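Assay buffer: 45 mM KH2PO4 pH 8.2, 0.02% Tween-20. hKGA acts on L-glutamine (1 mM solution added); product glutamate is reported by an oxidase/peroxidase Amplex Red coupling, with fluorescence taken at baseline and 30 min.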
Hits are given with their value; n = inactive; u = inconclusive; x = not tested or not shown; [ ] = remark or other dose. Hits are enriched below; roughly 10% of the tested compounds scored in any of these assays. Calls follow the shape of the dose curve; as a rule, active = well fitted curve in the direction sought with a large enough effect; inconclusive = small, poorly fitted or top-dose-only effect, or another doubt; inactive = no such curve, though single readings can be large; an effect the other way counts as inactive or inconclusive.

SMILES	JMJD2A Tudor inh	BAZ2B block	HP1b binding inh	G9a inh	GLS inh
CCCC(=O)OCCNc1cc(SCc2ccco2)c2nonc2c1[N+](=O)[O-]	u	25µM	u	20µM	n
COc1ccc(OCc2ccc(/C=N\NC(=O)c3sccc3C)o2)cc1	n	n	n	40µM	n
Cc1ccc(C(CNS(=O)(=O)c2ccc(F)cc2)N2CCN(C)CC2)cc1 (centres undefined)	n	n	n	n	n
COCc1cc(N2CCCCC2)nc(-c2ccccc2)n1	20µM	n	n	n	n
COc1ccc(CC(=O)NNC(=O)c2ccc(Br)s2)cc1OC	n	x	n	x	n
CCOCCCNC(=O)c1ccc(-n2c(-c3ccccc3)cc3c2CCC(C)C3)cc1 (centres undefined)	n	n	n	n	n
O=C(O)c1ccc(/C=N/N2CCN(Cc3ccc(Cl)cc3)CC2)cc1	n	n	n	x	n
O=C(COC(=O)c1ccc(Cl)c(S(=O)(=O)N2CCCCC2)c1)NCC1CCCO1 (centres undefined)	n	n	n	n	n
O=[N+]([O-])c1ccc(N2CCN(c3ccccc3O)CC2)c(Cl)c1	n	u	u	u	n
O=C(O)c1ccc(CN2C(=O)c3ccc(C(=O)O)cc3C2=O)cc1	n	n	n	n[2.33 µM]	n
CNc1ccccc(C(=O)/C=C/c2ccccc2OC)c1=O	u	50µM	n	4.5µM	n
NS(=O)(=O)c1ccc(N/N=C/c2cn(-c3ccccc3)nc2-c2cccs2)c([N+](=O)[O-])c1	n	u	n	u	n
COc1ccc(-c2ccc(SCC(=O)NC3CCCC3)nn2)cc1	x	x	x	x	n
CC1CCN(C(=S)c2ccc([N+](=O)[O-])cc2)CC1	n	u	u	7.9µM	n
Cc1cc(OCCCn2cnc3ccccc3c2=O)ccc1[N+](=O)[O-]	n	n	n	n	n
COc1ccc(CCNC(=S)NC(=O)c2ccccc2)cc1OC	n	u	n	n[0.501 µM]	n
COc1ccc(-c2ccc(OC)c([C@H]3[C@H]4C=CC[C@@H](C)[C@@H]4C(=O)N3Cc3ccccc3)c2)cc1C	n	n	n	n	n
CCCN1C(=O)C(Cc2nc3ccccc3c(=O)n2-c2ccccc2)c2ccccc21 (centres undefined)	n	n	n	n	n
CCOC(=O)CSc1nc2ccc(NC(C)=O)cc2s1	n	n	n	n	n
C=CCNc1nc(-c2ccc(OC)cc2OC)cs1	u	56µM	n	u	n
CCOC(=O)C1(Cc2ccccc2)CCCN(C(=O)COc2ccccc2OC)C1 (centres undefined)	x	x	x	x	n
C#CCOCCOCCOCCNc1nc(N2CCN(C(=O)[C@H](CCC(=O)O)n3cc(C(N)CC(C)C)nn3)CC2)nc(N2CCN(C(=O)[C@H](Cc3cc4ccccc4[nH]3)n3cc(C(N)CC(C)C)nn3)CC2)n1 (some centres undefined)	u	50.1µM	n	u	n
Nc1nc(Nc2ccccc2)sc1C(=O)c1ccccc1	u	39.8µM	u	44.7µM	u
Oc1c(CN2CCCCC2)ccc2cccnc12	20µM	x	n	x	n
O=C(CN1CCCCCC1)Nc1nc2ccccc2s1	22.4µM	x	u	x	n
SMILES	JMJD2A Tudor inh	BAZ2B block	HP1b binding inh	G9a inh	GLS inh
C[C@H]1CC[C@H]2C(=O)N3[C@H](c4ccccc4Br)[C@@H](C)CC[C@H]3C(=O)N2[C@@H]1c1ccccc1Br	x	n	x	50.1µM	x
CCOC(=O)C(C)Sc1nc(-c2ccccn2)ncc1OC (centres undefined)	n[11.4 µM]	3.16µM	n	n	n
Cc1ccc2c(c1)NC(=O)C(CC(=O)NCCCN1CCCCC1C)O2 (centres undefined)	n	n	n	u	n
COc1ccc([N+](=O)[O-])cc1NC(=O)C(C)OC(=O)CSC(C)C(=O)Nc1cc(C)on1 (centres undefined)	n	n	n	n	n
CCCCN(CCCC)C(=S)N/N=C/c1c(C)[nH]n(-c2ccccc2)c1=O	79µM	10µM	n	u	n
CC(=O)Nc1cccc(-c2csc(N)n2)c1	n	u	n	u	n
CCOC(=O)Cc1csc(NC(=O)CSc2nc(C)cc(C)n2)n1	n	x	n	x	n
CCC(=O)Nc1nc(=S)ss1	n	u	u	8.91µM	n
COc1cc(-c2nc(S(=O)(=O)c3ccc(Cl)cc3)c(N3CCOCC3)o2)cc(OC)c1OC	n	n	n	n[12.7 µM]	n
O=C(Nc1ccc(Nc2ccccc2)cc1)N1CCOCC1	n	u	n	u	n
O=C(NC(=S)Nc1ccccc1N1CCCC1)c1ccc(F)cc1	35µM	25µM	50µM	32µM	n
C#CCOCCOCCOCCNc1nc(N2CCN(C(=O)[C@H](CCCCN)n3cc(CN)nn3)CC2)nc(N2CCN(C(=O)[C@H](CC(N)=O)n3cc(C(N)[C@H](C)CC)nn3)CC2)n1 (some centres undefined)	40µM	x	n	x	n
CC(=O)N[C@H]1[C@H](O[C@@H]2c3ccc(c(Cl)c3)Oc3cc4cc(c3O[C@@H]3O[C@H](CO)[C@@H](O)[C@H](O)C3C)Oc3ccc(cc3Cl)C[C@H]3NC(=O)[C@@H](N)c5ccc(O)c(c5)Oc5cc(O)cc(c5)[C@H](NC3=O)C(=O)N[C@H]4C(=O)N[C@H]3C(=O)N[C@@H]2C(=O)N[C@@H](C(=O)O)c2cc(O)cc(O[C@H]4O[C@H](CO)[C@@H](O)C(O)[C@@H]4O)c2-c2cc3ccc2O)O[C@H](CO)[C@@H](O)[C@@H]1O (some centres undefined)	x	x	x	n[5.15 µM]	16µM
Cc1ccnc(NC(c2cccc(O)c2)c2ccc3ccc(C)nc3c2O)c1 (centres undefined)	u	u	n	11µM	n
COc1ccc(OC)c(S(=O)(=O)N2CCN3CCCC3C2)c1 (centres undefined)	n	n	n	n	n
O=C(OCc1ccccc1)N1CCC2CC1c1cc(N3CCCCC3)ccc12 (centres undefined)	28.2µM	x	u	x	n
O=C(COC(=O)CSc1cccc2cccc(Cl)c12)Nc1ncc(C(F)(F)F)cc1Cl	n	50.1µM	n	u	n
CCOC(=O)N1CCN(S(=O)(=O)c2ccc(C(=O)N(CCCN(C)C)c3nc4c(C)c(C)ccc4s3)cc2)CC1	u	n	n	50.1µM	n
COc1cc(/C=N/N=C2/SCC(=O)N2c2ccc(O)cc2)ccc1O	8.9µM	n	n	n	u
Cc1ccsc1/C=N/n1c(-c2ccccc2)n[nH]c1=S	28µM	n	n	1.8µM	n
Cc1ccc(-n2c(SCc3cc(=O)n4ccsc4n3)nnc2-c2cccnc2)c(C)c1	n	56µM	n	u	n
COCCNC(=O)NC1(C(F)(F)F)Oc2ccc(Cl)cc2O1 (centres undefined)	n	n	n	40µM	n
COc1cccc(C(=O)NNc2c3ccccc3nc3ccccc23)c1	u	u	n	n	u
CC(C)(C)N1NC2(CCCCC2)NC1=S	18µM	u	n	u	u
COc1ccc(N=Nc2ccc3ccccc3c2)c(O)c1	10µM	5.6µM	3.2µM	10µM	n
CC(=O)c1sc(C(=O)O)c(-c2ccco2)c1-c1ccco1	n	n	n	x	20µM
O=c1[nH]c2ccc(NCc3ccccc3OCc3ccc(Cl)cc3)cc2[nH]1	28µM	22µM	u	25µM	n
